# Laboratory results as given in PubChem BioAssay AID686948 (National Center for Advancing Translational Sciences (NCATS), 2013).
# The source made the active and inactive calls. Calls come from the whole dose curve; as a rule, active = well fitted inhibition curve with a large enough effect; inactive = flat fitted curve, though single readings scatter.
# Molecular target: Tyrosine-protein kinase Yes (Homo sapiens) (UniProt P07947)
# Experiment: qHTS for small molecule inhibitors of Yes1 kinase: Confirmatory screen on the cherrypicks
# Conditions: Recombinant Yes1, ADP-Glo luminescence, poly(E4Y) substrate
# Description: The Src family of non-receptor protein tyrosine kinases contains nine members, including Yes1, Src, Fyn, Lyn, and […]. These kinases have important roles in a variety of cellular functions, such as cell proliferation, survival, and differentiation. Src, the most well characterized member of this family, has been previously identified as a proto-oncogene. […] In melanoma, it has been shown that Yes1, and not other family members, such as Src, is functionally involved in the malignant phenotype. Additionally, a recent study examining the downregulation of Yes1 by shRNA found significant effects on cell survival/growth for basal-like and Her2-positive breast cancers. […]
# Two microliter of Yes1 enzyme (columns 1-2, 5-48; Millipore, Billerica, MA) are dispensed into Greiner, white solid-bottom 1536-well assay plates; columns 3 and 4 receive buffer without Yes1 as a control for maximum inhibition. […] The production of ADP is then quantified by the ADP-Glo Kit (Promega, Madison, WI). First, 2 uL of the first kit reagent is added, and the reaction is incubated for 45 minutes; then, 4 uL of the second kit reagent are added and the reaction is incubated for 30 minutes at which time the luminescence is read on a Viewlux plate reader (Perkin-Elmer, Waltham, MA). […]
# Chain of Tyrosine-protein kinase Yes (Homo sapiens) (P07947 whole entry, looked up): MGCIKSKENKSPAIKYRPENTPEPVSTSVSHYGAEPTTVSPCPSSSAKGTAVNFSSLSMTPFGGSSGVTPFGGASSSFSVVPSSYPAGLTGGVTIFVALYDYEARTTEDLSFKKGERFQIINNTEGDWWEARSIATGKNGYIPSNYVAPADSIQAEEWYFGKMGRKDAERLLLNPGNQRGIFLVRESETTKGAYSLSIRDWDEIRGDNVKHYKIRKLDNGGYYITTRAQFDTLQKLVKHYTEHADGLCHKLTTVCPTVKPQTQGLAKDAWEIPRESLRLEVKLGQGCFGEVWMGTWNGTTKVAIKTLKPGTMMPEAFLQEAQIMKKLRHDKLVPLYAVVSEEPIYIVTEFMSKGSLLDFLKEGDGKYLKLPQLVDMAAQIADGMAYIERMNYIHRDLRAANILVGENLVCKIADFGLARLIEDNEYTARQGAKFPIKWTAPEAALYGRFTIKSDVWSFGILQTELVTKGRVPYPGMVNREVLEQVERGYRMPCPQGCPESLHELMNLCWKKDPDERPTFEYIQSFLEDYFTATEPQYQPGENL
smiles,measurement,value
c1cc(-c2cnn3cc(-c4ccc(OCCN5CCCCC5)cc4)cnc23)ccn1,Potency,196 nM (active)
